{
  "source": "PubChem BioAssay",
  "note": "Activity calls are given as the source filed them.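 How the source made its calls: active means inhibition above 20% together with a positive visual image hit; inconclusive means visual image hit but inhibition not above 20%; inactive means no visual image hit.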",
  "data": [
    {"test": "inhibitors of TNFa-induced NFkB p65 translocation, primary screen, imaging, HUVEC, MLSMR starter and 10KST1 sets (AID 438);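 further: compound added about 3h40 before a 20 min TNFalpha stimulation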;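 on inhibition: signal is the nuclear over cytoplasmic p65 intensity ratio per well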", "settings": "HUVEC TNFa-induced p65 nuclear translocation; cell count: measured here: nuclei count (cytotoxicity indicator), at 2.08 µM; inhibition: at 2 µM, stronger effect = higher value, 0% TNFa-plus-vehicle, 100% no-TNFa wells", "values": [
      {"smiles": "O=C(NCCSc1c[nH]c2ccccc12)c1ccco1", "inhibition": "-2.4% (inactive)", "cell count": 686},
      {"smiles": "CCOC(=O)CSc1nc2cc(C(=O)N3CCC(C(N)=O)CC3)ccc2c(=O)n1-c1ccccc1", "cell count": 391, "inhibition": "4.8% (inactive)"},
      {"smiles": "Cc1cc2c(cc(C(=O)OCC(=O)NCc3cccs3)n2C(C)C)o1", "cell count": 379, "inhibition": "9.9% (inactive)"},
      {"smiles": "CC(=O)NC1CC2CCCC(C1)N2CC(=O)Nc1ccccc1", "note": "(stereo not drawn)", "cell count": 302, "inhibition": "9.6% (inactive)"},
      {"smiles": "C=CCNc1oc(-c2cccc3ccccc23)nc1C#N", "cell count": 365, "inhibition": "-0.4% (inactive)"},
      {"smiles": "COC(=O)c1oc2ccc(Br)cc2c1NC(C)=O", "inhibition": "-0.8% (inactive)", "cell count": 644},
      {"smiles": "COc1ccc(CCNC(=O)CSc2nnc(CNc3ccc(Cl)cc3)o2)cc1OC", "cell count": 241, "inhibition": "-3.2% (inactive)"},
      {"smiles": "CCCS(=O)(=O)C(=C1Nc2ccccc2N1)S(=O)(=O)CCC", "cell count": 543, "inhibition": "-7% (inactive)"},
      {"smiles": "CCn1cc(C(=O)NCCC2=CCCCC2)c(=O)c2cc(S(=O)(=O)N(C)C)ccc21", "cell count": 458, "inhibition": "-6.1% (inactive)"},
      {"smiles": "CCc1ccc(NC(=O)CS(=O)CC(=O)NC(C)CCc2ccco2)cc1", "note": "(stereo not drawn)", "inhibition": "0.6% (inactive)", "cell count": 388},
      {"smiles": "O=C(OCCN=C1NS(=O)(=O)c2ccccc21)C1CC(=O)N(c2ccc(Cl)cc2)C1", "note": "(stereo not drawn)", "inhibition": "2.7% (inactive)", "cell count": 354},
      {"smiles": "O=C(c1cccc(C(=O)N2CCN(c3ccc(F)cc3)CC2)c1)N1CCN(c2ccc(F)cc2)CC1", "inhibition": "1.5% (inactive)", "cell count": 692},
      {"smiles": "CCOP(=O)(c1ccc(N(C)C)cc1)C(O)c1c(Cl)cccc1Cl", "note": "(stereo not drawn)", "inhibition": "-3.5% (inactive)", "cell count": 220},
      {"smiles": "CN1CCN(C(=O)C2(NC(=O)Nc3cccc(F)c3)CCCCC2)CC1", "cell count": 586, "inhibition": "-33.7% (inactive)"}
    ]}
  ]
}
